Measured values published in PubChem BioAssay (NCI).
Compounds without any hit were thinned out: in the full panel of roughly 79,000, 15% have a hit. Activity calls are given as the source filed them. Rule as the data show it: active = growth inhibition above about 70%; inactive = the rest.

Columns and labels:
[1] = NCI Yeast Anticancer Drug Screen. Data for the rad52 strain (AID 147);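 also: 0% = growth of vehicle-treated control cultures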; conditions: S. cerevisiae rad52 mutant growth inhibition, active compounds read high
Procedure, shortened: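 Genetically altered yeast (DNA damage repair defect) treated with compound; inhibition calculated relative to vehicle.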

[2] = NCI Yeast Anticancer Drug Screen. Data for the wt1 strain (AID 149);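 also: 0% = growth of vehicle-treated wt1 cultures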; conditions: S. cerevisiae wt1 strain (SPY 50644) growth inhibition, active compounds read high
Procedure, shortened: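 Growth inhibition read against vehicle controls after compound exposure of the wt1 yeast strain.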

[3] = NCI Yeast Anticancer Drug Screen. Data for the rad50EPP+ strain (AID 151);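 also: 0% = growth of vehicle-treated control cultures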; conditions: S. cerevisiae rad50 mutant strain, active compounds read high
Procedure, shortened: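 Strain rad50EPP+; compound exposure; % growth inhibition vs vehicle.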

[4] = NCI Yeast Anticancer Drug Screen. Data for the mgt1 strain (AID 153); conditions: S. cerevisiae mgt1 mutant growth inhibition, active compounds read high
Procedure, shortened: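 Read-out: yeast growth inhibition vs vehicle control. Strain mgt1, drawn from a panel altered in DNA damage repair or cell cycle control.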

[5] = NCI Yeast Anticancer Drug Screen. Data for the rad50 strain (AID 155);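 also: 0% = growth of vehicle-only cultures of the same strain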; conditions: S. cerevisiae rad50 strain growth inhibition, active compounds read high
Procedure, shortened: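 Readout: growth inhibition relative to vehicle-treated cultures. Compound exposure was carried out in a genetically defined yeast strain deficient in DNA damage repair.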

[6] = NCI Yeast Anticancer Drug Screen. Data for the mec2-1 strain (AID 157); conditions: S. cerevisiae mec2-1 strain, active compounds read high
Procedure, shortened: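 Cells of the genetically defined mec2-1 yeast strain are incubated with test compound. Inhibition of growth is calculated against vehicle-treated controls.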

[7] = NCI Yeast Anticancer Drug Screen. Data for the rad14 strain (AID 159);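 also: 0% = growth of vehicle-treated control cultures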; conditions: S. cerevisiae rad14 strain growth inhibition, active compounds read high
Procedure, shortened: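 Growth inhibition vs vehicle controls; genetically altered yeast strain (DNA damage repair defect) treated with test compounds.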

[8] = NCI Yeast Anticancer Drug Screen. Data for the sgs1 mgt1 strain (AID 161);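 also: 0% = growth of cultures given vehicle only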; conditions: S. cerevisiae sgs1 mgt1 strain, active compounds read high
Procedure, shortened: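 Genetically altered yeast, compound exposure, growth inhibition relative to vehicle.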

[9] = NCI Yeast Anticancer Drug Screen. Data for the CLN2oe strain (AID 163);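 also: 0% = growth of vehicle-only control cultures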; conditions: S. cerevisiae CLN2oe strain, active compounds read high
Procedure, shortened: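 Strain altered in cell-cycle control, incubated with compound; growth compared to solvent-treated controls.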

[10] = NCI Yeast Anticancer Drug Screen. Data for the cln2 rad14 strain (AID 165);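 also: 0% = growth equal to vehicle treated cultures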; conditions: S. cerevisiae cln2 rad14 strain, active compounds read high
Procedure, shortened: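 The screen exposed genetically defined yeast (cln2 rad14) to test compounds and scored growth inhibition relative to vehicle-treated controls.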

[11] = NCI Yeast Anticancer Drug Screen. Data for the bub3 strain (AID 167); conditions: S. cerevisiae bub3 mutant strain, active compounds read high
Procedure, shortened: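 Readout: yeast growth inhibition, expressed relative to vehicle-only wells. The test organism is a mutant strain from a panel with lesions in DNA repair or checkpoint genes.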

[12] = NCI Yeast Anticancer Drug Screen. Data for the wt2 strain (AID 169);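 also: 0% = growth of vehicle-treated yeast cultures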; conditions: S. cerevisiae wt2 strain growth inhibition, active compounds read high
Procedure, shortened: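 Steps: yeast strain treated with compound; growth recorded; inhibition calculated relative to cultures given vehicle alone.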

[13] = NCI Yeast Anticancer Drug Screen. Data for the mlh1 strain (AID 171);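 also: 0% = growth of vehicle-treated control cultures of the same strain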; conditions: S. cerevisiae mlh1 strain growth inhibition, active compounds read high
Procedure, shortened: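 Yeast screen: mutant strain plus compound, growth scored against vehicle control wells.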

[14] = NCI Yeast Anticancer Drug Screen. Data for the sgs1 strain (AID 173);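 also: 0% = growth of vehicle-only control cultures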; conditions: S. cerevisiae sgs1 mutant, active compounds read high
Procedure, shortened: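 Inhibition of yeast growth served as the measure. The mutant strain was treated with each compound, and growth was normalised to cultures receiving vehicle alone.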

[15] = NCI Yeast Anticancer Drug Screen. Data for the mlh1 rad18 strain (AID 175); conditions: S. cerevisiae mlh1 rad18 strain growth inhibition, active compounds read high
Procedure, shortened: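 Compound-treated yeast growth, normalised to vehicle controls. Strain bears defined DNA repair mutations.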

[16] = NCI Yeast Anticancer Drug Screen. Data for the rad18 strain (AID 177); conditions: S. cerevisiae rad18 mutant growth inhibition, active compounds read high
Procedure, shortened: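 Inhibition values reflect reduced yeast growth compared with vehicle-treated controls, using a strain engineered with a DNA damage repair defect.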

[17] = at 5.0 µM (retest, dose inferred, filed as 0.5)
[18] = at 50.0 µM (retest, dose inferred, filed as 5.0)

Measured: growth inhibition

CCC[CH2][Ge]([CH2]CCC)([CH2]CCC)[O]C(=O)C(OC)c1ccccc1 (stereo not drawn)
active: [1]; at 100.0 µM 98% | [2]; at 100.0 µM 97% | [4]; at 100.0 µM 99% | [5]; at 100.0 µM 98% | [6]; at 50.0 µM 75.5% | [6]; at 100.0 µM 98% | [7]; at 100.0 µM 95% | [8]; at 50.0 µM 82.8% | [9]; at 100.0 µM 98% | [11]; at 50.0 µM 76% | [11]; at 100.0 µM 97% | [12]; at 100.0 µM 98% | [13]; at 100.0 µM 98% | [14]; at 33.0 µM 71% | [14]; at 100.0 µM 94% | [15]; at 50.0 µM 78% | [16]; at 33.0 µM 80% | [16]; at 100.0 µM 98%
inactive: [1]; at 1.2 µM 0% | [1]; at 3.7 µM 6% | [1]; at 11.0 µM 25% | [1]; at 33.0 µM 66% | [2]; at 1.2 µM -3% | [2]; at 3.7 µM -6% | [2]; at 11.0 µM -3% | [2]; at 33.0 µM 30% | [3]; at 1.2 µM -2% | [3]; at 3.7 µM 3% | [3]; at 11.0 µM 6% | [3]; at 33.0 µM 16% | [3]; at 100.0 µM 34% | [4]; at 1.2 µM -2% | [4]; at 3.7 µM -1% | [4]; at 11.0 µM 1% | [4]; at 33.0 µM 58% | [5]; at 1.2 µM 2% | [5]; at 3.7 µM 8% | [5]; [17] 60% | [5]; at 11.0 µM -2% | [5]; at 33.0 µM 64% | [5]; [18] 60% | [5]; at 50.0 µM 69.9% | [6]; at 1.2 µM -1% | [6]; at 3.7 µM -1% | [6]; [17] 57% | [6]; at 11.0 µM 7% | [6]; at 33.0 µM 34% | [6]; [18] 57% | [7]; at 1.2 µM -2% | [7]; at 3.7 µM -7% | [7]; at 11.0 µM -10% | [7]; at 33.0 µM 26% | [8]; [17] 59% | [8]; [18] 59% | [9]; at 1.2 µM -6% | [9]; at 3.7 µM 1% | [9]; at 11.0 µM 6% | [9]; at 33.0 µM 41% | [10]; [17] 18% | [10]; [18] 18% | [10]; at 50.0 µM 66.5% | [11]; at 1.2 µM -6% | [11]; at 3.7 µM -4% | [11]; [17] 10% | [11]; at 11.0 µM 12% | [11]; at 33.0 µM 54% | [11]; [18] 10% | [12]; at 1.2 µM -3% | [12]; at 3.7 µM -4% | [12]; at 11.0 µM 0% | [12]; at 33.0 µM 48% | [13]; at 1.2 µM -4% | [13]; at 3.7 µM -5% | [13]; at 11.0 µM -1% | [13]; at 33.0 µM 60% | [14]; at 1.2 µM -1% | [14]; at 3.7 µM 1% | [14]; at 11.0 µM 11% | [15]; [17] 39% | [15]; [18] 39% | [16]; at 1.2 µM 5% | [16]; at 3.7 µM 4% | [16]; at 11.0 µM 22%
